An excerpt weighted towards active compounds, which were near 4% of everything screened.
TRHR ag = activates the human TRH receptor. P34981. TRHR cells, calcium flux fluo-8, FDSS agonist mode. activation, % at 2 µM. 360,000 compounds, 0.18% hits. AID 493084; note: 0% is about no effect
Target sequence (P34981 whole entry, looked up): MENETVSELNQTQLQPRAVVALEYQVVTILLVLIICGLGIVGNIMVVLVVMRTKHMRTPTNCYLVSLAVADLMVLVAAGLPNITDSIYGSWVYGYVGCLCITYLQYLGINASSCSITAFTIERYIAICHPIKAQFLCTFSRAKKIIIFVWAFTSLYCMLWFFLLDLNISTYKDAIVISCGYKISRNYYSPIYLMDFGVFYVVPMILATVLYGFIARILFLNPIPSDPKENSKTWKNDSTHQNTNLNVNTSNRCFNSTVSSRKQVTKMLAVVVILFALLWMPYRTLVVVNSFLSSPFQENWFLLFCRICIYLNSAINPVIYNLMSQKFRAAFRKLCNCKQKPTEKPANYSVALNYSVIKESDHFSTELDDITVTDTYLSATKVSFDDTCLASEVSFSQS
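Steps: seed TRHR cells overnight; add fluo-8 no-wash Ca dye, RT 30 min–1.5 h; record 10 s baseline; pin-transfer compounds; monitor fluorescence 1 cycle/s for the agonist window. Calcium increases flag candidate agonists.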
D1 agonist = human D1 receptor agonism. 360,000 compounds, 1% hits. AID 504660. P21728. HEK293 T-REx D1 cells, calcium flux, agonist mode. activation, % at 2 µM; note: 0% is about no effect
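Inducible HEK293 T-REx D1 cells, force-coupled to calcium signalling, were plated at 4000 cells/well with tetracycline and held overnight at 30 C. After no-wash calcium dye loading, compound-evoked calcium rise over 180 s flagged agonists.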
GRP78 ERSR act = induces the endoplasmic reticulum stress response in human glioma cells | U87-MG GRP78 promoter luciferase reporter, 16 h | Potency, µM, for inactives: at the top dose activation, usual class: activators | 420,000 compounds, 0.02% hits; active = well fitted activation curve with a large enough effect; note: potency is the fitted concentration of half-maximal effect; series mostly up to about 76 µM; % of control where 0% means no effect; nearly all actives have a fitted effect of over 35% in size
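ERSR induction read as luciferase luminescence (Bright-Glo, 10 min at room temperature) in stably transfected human U87-MG glioma cells exposed to compounds for 16 h, using GRP78 as sensor.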
D1 potentiator = potentiators of human D1 dopamine receptor; P21728; HEK293 TREx D1 cells, calcium flux, dopamine EC20 potentiation; potentiation, % at 10 µM; 360,000 compounds, 0.036% hits; AID 504651; in the data active = potentiation above about 30%; note: 0% is about no effect
D1 antagonist = human D1 dopamine receptor antagonism | HEK293 TREx D1 cells, calcium flux, dopamine EC80; hits give low values | activity change, negative = inhibition, % at 10 µM | 360,000 compounds, 3.2% hits; in the data active = activity change below about -30%; note: % is set by controls: 0 for no effect and ±100 for the full control effect
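Compound effects on dopamine-evoked calcium signalling were measured in tetracycline-induced HEK293 Trex D1 cells. Dopamine at EC80 followed a 180 s compound pre-read, and fluorescence was tracked kinetically for 180 s more.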
TRHR PAM = TRH receptor (human) allosteric enhancement. 360,000 compounds, 0.66% hits. P34981. AID 493056. TRHR cells, fluo-8 calcium fluorescence, EC20 TRH enhancement. enhancement, % at 2 µM; in the data active = enhancement above about 30%; note: 0% is about no effect
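TRHR-expressing cells loaded with fluo-8 calcium dye were read kinetically (ex 480/em 530) during compound addition, then stimulated with an EC20 of TRH (10 nM final). Enhancement of the Gq-mediated intracellular calcium response was scored.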
An asterisk follows results filed as active; x = no result shown. Cut-off read from the data, not from the text of the source, unless noted: active = activation above about 30%; inactive = the rest.

SMILES | TRHR ag | D1 agonist | GRP78 ERSR act | D1 potentiator | D1 antagonist | TRHR PAM
CCSc1nnc(C(C)NC(=O)c2ccc(OC)cc2)n1C (stereo not given) | x | x | -2.2% | x | x | x
CCOC(=O)Cn1c(=N)n(CCOc2ccc3ccccc3c2)c2ccccc21 | 1.1 | 32.3* | -16.7% | -10.0 | 5.2 | 1.9
CC1CCC2C(=O)N3CCCC3C(=O)N2C1c1ccc(Br)cc1 (stereo not given) | x | x | -4.8% | x | x | x
Cc1ccccc1Nc1nc2ccccc2s1 | 0.1 | 37.2* | 9.3% | -7.8 | 12.1 | 8.9
Cc1ccc(Nc2nc(N)c(C#N)c(CC#N)c2C#N)cc1 | -0.2 | 1.2 | -2.7% | -4.3 | -2.0 | 0.7
CCOC(=O)N1CCC(NC(=O)c2ccc3c(c2)N(Cc2ccccc2)C(=O)c2ccccc2S3=O)CC1 (stereo not given) | -0.5 | 4.1 | -0.7% | -3.1 | 5.8 | 5.9
Cc1c2cnn(CC(=O)NC(C)C)c(=O)c2c(C)n1Cc1ccccc1Cl | 0.1 | 1.5 | 3.0% | -2.0 | -31.5* | -3.2
N#Cc1nc(Nc2ccc(Br)cc2)nc(NC2CCCC2)n1 | -1.6 | 6.6 | x | -3.6 | -28.6 | 1.7
O=C(N/N=C/c1cn(CCOc2ccccc2)c2ccccc12)c1ccncc1 | 0.1 | 2.6 | 0.2% | -4.9 | -33.7* | 0.4
O=C(NCCCN1CCN(c2ccccc2)CC1)c1ccc2nc(CCc3ccccc3)oc2c1 | 0.3 | 32.5* | 1.7% | -4.2 | -59.9* | 1.0
COc1cc2c(cc1OC)C(COc1cccc(C(F)(F)F)c1)NCC2 (stereo not given) | 4.3 | 31.7* | -3.7% | -6.9 | 2.8 | 4.4
Fc1ccc(C2=CC(c3ccco3)n3ncnc3N2)cc1 (stereo not given) | -0.2 | 12.2 | -2.6% | 3.1 | -8.1 | 2.0
Fc1ccc(-n2cc(-c3ccccc3)c3c(=S)nc[nH]c32)cc1 | 0.0 | 1.9 | -4.5% | -13.8 | -40.6* | -19.4
COc1ccc(CCNCc2ccc(OCc3ccc(Cl)nc3)c(OC)c2)cc1OC | 3.6 | 59.3* | -2.3% | -6.5 | -8.2 | -0.2
Cc1nnc(SCc2cc([N+](=O)[O-])cc3c2OCOC3)n(N)c1=O | -0.5 | 2.2 | -1.8% | -6.4 | -42.1* | 7.8
COc1ccc(NC(=O)C(C)Oc2ccc(/C(C)=N\O)cc2)cc1 (stereo not given) | 3.8 | 51.3* | 0.8% | -1.6 | -1.4 | -3.5
O=C(c1c[nH]c2ccccc12)C(Cl)c1ccccc1 (stereo not given) | -1.9 | 18.2 | -2.7% | -0.7 | -38.9* | 5.1
Cn1c(/C(C#N)=C/c2ccc(O)cc2)nc2ccccc21 | 0.7 | 1.7 | 4.5% | -0.5 | -1.8 | 3.5
COc1cccc(-n2c(=O)c3sc4ccccc4c3n(CC(=O)Nc3ccc(F)cc3F)c2=O)c1 | 1.2 | 11.4 | -3.5% | -2.5 | 13.3 | 10.5
CC(=O)c1ccc(F)c(-c2cc(C)cc3c2OC(CNC(=O)C2CCCCN2C)C3)c1 (stereo not given) | x | x | -5.9% | x | x | x
O=C(NCC1Cc2cccc(-c3ncccn3)c2O1)C1CCCO1 (stereo not given) | x | x | -4.1% | x | x | x
Cc1nc(NCc2c(F)cccc2F)sc1-c1ccn(CCN2CCOCC2)n1 | x | x | -2.5% | x | x | x
Cc1ccc(N(CC(=O)N/N=C/c2cc(C)n(-c3ccccc3C)c2C)S(C)(=O)=O)cc1 | 1.0 | 0.3 | -4.2% | -9.2 | -30.2* | 33.0*
COc1cccc(CN(C)C(=O)c2ccc(Oc3ccccc3)cc2)c1OC | -2.1 | 32.3* | -1.1% | -7.3 | 2.0 | -4.1
N=C(N)SCc1ccc(Cl)c2ccccc12 | x | x | -5.3% | x | x | x
O=C(O)CCC(=O)N1N=C(c2cccs2)CC1c1cn(-c2ccccc2)nc1-c1ccccc1 (stereo not given) | 0.2 | 1.4 | 3.6% | -1.1 | 10.6 | 34.3*

Screens: PubChem BioAssay, National Center for Advancing Translational Sciences (NCATS)
